The values that follow come from PubChem BioAssay (NCI).

About 83,000 compounds went through this panel and 20% of them were active in at least one assay; those are over-represented in the sample as a whole.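 48-hour exposure, single concentration, 96-well plates; percent growth endpoint where 0 means no net growth. Active: below 10.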 Activity calls are given as the source filed them.

This assay relates to K-562 leukemia. Description: NCI-60 one-dose screen, 48 h (100 = growth as untreated, 0 = no growth, -100 = all killed). The following applies: 10 µM unless noted.
Regarding `C=CC1=C[C@@H]2[C@@H]3O[C@]4(CC[C@H](O4)[C@@H](C)C[C@@H](O)C3=O)C[C@H](O)C3=NCC[C@@]32CC1`, the growth is 5.48% (active). Take `Cc1cc(-c2nc3cc(F)ccc3[se]2)cc(F)c1N`: the growth is 95.8% (inactive). Next, `CN1CC(=O)N(O)C1(C)c1cccnc1` (configuration not stated): 99.4% (inactive); `O=C(Nc1ccncc1F)c1cn(CC2CC2)c2ccccc12`: 95.7% (inactive); `COc1cccc2c1c(C(=O)C(=O)Nc1cc(C)no1)cn2Cc1ccc(F)cc1`: 13.4% (inactive).

As to `CC(C)OC(=O)[C@H](C)NP(=O)(Oc1ccccc1)C1CCCN(O)C1=O` (some centres not stated), the growth was 94.2% (inactive). In the case of `CC[C@@H]1[C@@H](C)O[C@@](O)([C@@H](C)[C@H](O)[C@H](C)[C@H]2OC(=O)/C=C/C=C/[C@H](C)[C@@H]([C@@H](C)[C@@H](O)[C@H](C)[C@@]3(O)C[C@@H](O[C@H]4C[C@@H](O)[C@H](O)C(C)O4)[C@H](CC)[C@@H](C)O3)OC(=O)/C=C/C=C/[C@@H]2C)C[C@H]1O[C@@H]1C[C@@H](O)[C@H](O)C(C)O1` (some centres not stated) it was -71.6% (active). In the case of `CCOc1ccc(/C=C/[N+](=O)[O-])cc1` it was 69% (inactive); in that of `O=C1C2C(C(=O)[N]1[Hg][c]1ccccc1)C1(Cl)C(Cl)=C(Cl)C2(Cl)C1(Cl)Cl` (configuration not stated), 4.39% (active).

In the case of `COC(=O)[C@@H](C)C[C@H](Cc1ccc2ccccc2c1)NC(=O)c1csc([C@@H](C[C@H](C(C)C)N(C)C(=O)[C@@H](NC(=O)[C@H]2CCCCN2C)C(C)C)OC(C)=O)n1`, the growth was 25.7% (inactive). Next, `Cc1cc(N(CCCl)CCCl)ccc1C=Nc1ccccc1-c1ccccc1`: 85% (inactive); `CCn1cnc2c(Nc3cccc(Cl)c3)nc(N[C@@H]3CCCC[C@@H]3N)nc21`: -2.92% (active). As to `CC12CCC3C(CCC4=CC(=O)CCC43CF)C1CCC2=O` (configuration not stated), the growth was 93.5% (inactive). Next, `C=CC12CCN(CC1)C(C(O)c1ccnc3ccc(OC)cc13)C2` (configuration not stated): 17.6% (inactive); `COc1cc([C@@H]2c3cc4c(cc3[C@H](OC(C)=O)[C@H]3COC(=O)[C@H]23)OCO4)cc(OC)c1OC`: 9.74% (active). In the case of `CC(=O)[O][Hg][O]C(C)=O`, the growth is 29.7% (inactive).

On to `O=C(CCCCCCC(=O)Nc1ccc(N(CCCl)CCCl)cc1)NO`, for which the growth was 32.6% (inactive).

With `CC[C@H](C)[C@H](NC(=O)[C@H]1CCCCN1C)C(=O)N(C)[C@H](C[C@@H](OC(C)=O)c1nc(C(=O)NC23CC(C(=O)OC)(C2)C3)cs1)C(C)C`, the growth is 5.87% (active). In the case of `COc1ccc(/C(C)=C(\c2ccc(OCCN3CCOCC3)cc2)c2ccc(OC(=O)Cc3ccccc3)cc2)cc1` it was 91% (inactive); in that of `NC(=O)C(Br)c1ccccc1` (configuration not stated), 84.3% (inactive); in that of `O=C([O][Hg][CH2]C1OCCOC1[CH2][Hg][O]C(=O)c1ccccc1)c1ccccc1` (configuration not stated), -36% (active). Take `CN(C)CCCOc1ccc2c(c1)c(C(=O)C(=O)NCCO)cn2Cc1ccccc1`: the growth was 106% (inactive). As to `C1CCC([PH+](C2CCCCC2)C2CCCCC2[PH+](C2CCCCC2)C2CCCCC2)CC1.O=C(C1[CH-]CCCC1)C1CCCC[N-]1.[Au]` (configuration not stated), the growth is 5.08% (active). With `C[Se]C(=O)c1ccccc1OC(C)=O`, the growth is 74.8% (inactive).

For the molecule `CC(C)COC(C[N+](=O)[O-])C(Cl)(Cl)Cl` (configuration not stated), the growth is 99.9% (inactive). In the case of `Oc1c(O)c(Cl)c(Cl)c(Cl)c1Cl` it was 24.2% (inactive); in that of `NC(N)=N/N=C\c1c[nH]c2ccc(Br)cc12`, 74.6% (inactive). In the case of `Brc1ccc2c(c1)c(-c1nc(-c3c[nH]c4ncccc34)cs1)cn2CCN1CCCCC1` it was -15.7% (active); in that of `COc1ccc2c(c1)c(C1(O)CC(CSC#N)OC1=O)cn2C(=O)c1ccc(Cl)cc1` (configuration not stated), 98.5% (inactive); in that of `COC(=O)[C@@H](C)C[C@H](Cc1ccccc1)NC(=O)c1nc([C@@H](C[C@H](C(C)C)N(C)C(=O)[C@@H](NC(=O)[C@H]2CCCCN2C)C(C)C)OC(C)=O)sc1C`, 8.3% (active).

Regarding `COc1ccc(-n2c(C)nc3cc(OC)c(OC)cc3c2=O)cc1OC`, the growth is 104% (inactive). `CC[S][Hg][Cl]`: the growth is 75.4% (inactive). In the case of `COc1ccc(C2=CC(c3ccc(OC)c(OC)c3)c3c(c4ccccc4oc3=O)O2)cc1OC` (configuration not stated) it was 1.17% (active); in that of `COc1ccc(/C=C\c2cc(OC)c(OC)c(OC)c2)cc1OCC(=O)Nc1nc2ccc(OC(F)(F)F)cc2s1`, 22.9% (inactive). Next, `CCCCCCCCCCCCCCCCCC1OC[C@H](COC(=O)O[C@@H](C(=O)O[C@H]2C[C@@]3(O)[C@@H](OC(=O)c4ccccc4)[C@@H]4[C@]5(OC(C)=O)CO[C@@H]5C[C@H](O)[C@@]4(C)C(=O)[C@H](OC(C)=O)C(=C2C)C3(C)C)[C@@H](NC(=O)c2ccccc2)c2ccccc2)O1` (some centres not stated): 37.5% (inactive); `O=C(Nc1ccc(O)cc1)C(Cl)(Cl)Cl`: 98.2% (inactive); `CCOC(=O)[C@@H](C)C[C@H](Cc1ccccc1)NC(=O)c1nc([C@@H](C[C@H](C(C)C)N(C)C(=O)[C@@H](NC(=O)[C@H]2CCCCN2C)C(C)C)OC(C)=O)sc1CCOCc1ccccc1`: -31.4% (active).
